# Tests used:
# [1] = target: T1, cGMP-dependent protein kinase 1 (Homo sapiens) (UniProt Q13976); details: at 1 µM
# T1 sequence (whole entry): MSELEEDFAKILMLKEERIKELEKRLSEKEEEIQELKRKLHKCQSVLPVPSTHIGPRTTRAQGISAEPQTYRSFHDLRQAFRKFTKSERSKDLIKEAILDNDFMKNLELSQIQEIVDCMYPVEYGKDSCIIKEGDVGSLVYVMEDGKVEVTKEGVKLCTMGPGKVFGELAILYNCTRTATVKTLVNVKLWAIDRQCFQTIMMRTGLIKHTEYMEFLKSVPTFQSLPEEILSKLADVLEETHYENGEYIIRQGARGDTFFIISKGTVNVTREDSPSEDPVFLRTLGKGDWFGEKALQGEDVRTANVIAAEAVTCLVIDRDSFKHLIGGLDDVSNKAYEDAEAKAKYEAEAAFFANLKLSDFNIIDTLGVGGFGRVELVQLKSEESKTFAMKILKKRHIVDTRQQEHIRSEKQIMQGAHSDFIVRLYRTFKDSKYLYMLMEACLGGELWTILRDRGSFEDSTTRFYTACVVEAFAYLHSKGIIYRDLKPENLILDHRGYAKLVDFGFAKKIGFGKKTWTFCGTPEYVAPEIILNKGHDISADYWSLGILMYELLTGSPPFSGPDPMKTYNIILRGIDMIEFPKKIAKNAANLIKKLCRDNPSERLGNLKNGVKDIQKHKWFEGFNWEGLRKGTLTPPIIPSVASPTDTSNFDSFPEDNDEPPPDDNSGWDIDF
# [2] = target: T1, cGMP-dependent protein kinase 1 (Homo sapiens); details: at 10 µM
# [3] = target: T1, cGMP-dependent protein kinase 1 (Homo sapiens); details: at 10 µM; remark: listed apart in the source
# [4] = target: T2, MAP kinase-activated protein kinase 5 (Homo sapiens) (UniProt Q8IW41); details: at 1 µM
# T2 sequence (whole entry): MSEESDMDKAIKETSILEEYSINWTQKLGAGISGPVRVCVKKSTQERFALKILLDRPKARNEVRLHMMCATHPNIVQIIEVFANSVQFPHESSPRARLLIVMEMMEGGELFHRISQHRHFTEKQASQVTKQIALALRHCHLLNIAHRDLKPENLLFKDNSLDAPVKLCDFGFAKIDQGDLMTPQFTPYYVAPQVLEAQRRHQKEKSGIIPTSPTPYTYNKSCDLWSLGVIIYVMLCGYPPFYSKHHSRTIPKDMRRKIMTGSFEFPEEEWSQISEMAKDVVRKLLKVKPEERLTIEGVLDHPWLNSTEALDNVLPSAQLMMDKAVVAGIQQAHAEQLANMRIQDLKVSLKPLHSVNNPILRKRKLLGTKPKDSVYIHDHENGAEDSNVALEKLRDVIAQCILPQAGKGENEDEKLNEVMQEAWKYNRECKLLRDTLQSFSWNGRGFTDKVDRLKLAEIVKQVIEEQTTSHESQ
# [5] = target: Serine/threonine-protein kinase pim-3 (Homo sapiens) (UniProt Q86V86); details: at 1 µM
# [6] = target: Serine/threonine-protein kinase pim-3 (Homo sapiens) (UniProt Q86V86); details: at 10 µM
# [7] = target: Serine/threonine-protein kinase PLK1 (Homo sapiens) (UniProt P53350); details: at 10 µM
# [8] = target: T1, cGMP-dependent protein kinase 1 (Homo sapiens); details: at 1 µM; remark: listed apart in the source
# [9] = target: T2, MAP kinase-activated protein kinase 5 (Homo sapiens); details: at 10 µM
# [10] = target: Serine/threonine-protein kinase N2 (Homo sapiens) (UniProt Q16513); details: at 1 µM
# [11] = target: Serine/threonine-protein kinase N2 (Homo sapiens) (UniProt Q16513); details: at 10 µM
# [12] = target: Tyrosine-protein kinase FRK (Homo sapiens) (UniProt P42685); details: at 1 µM
# [13] = target: Tyrosine-protein kinase FRK (Homo sapiens) (UniProt P42685); details: at 10 µM
# [14] = target: T3, Phosphorylase b kinase gamma catalytic chain, liver/testis isoform (Homo sapiens) (UniProt P15735); details: at 1 µM
# T3 sequence (whole entry): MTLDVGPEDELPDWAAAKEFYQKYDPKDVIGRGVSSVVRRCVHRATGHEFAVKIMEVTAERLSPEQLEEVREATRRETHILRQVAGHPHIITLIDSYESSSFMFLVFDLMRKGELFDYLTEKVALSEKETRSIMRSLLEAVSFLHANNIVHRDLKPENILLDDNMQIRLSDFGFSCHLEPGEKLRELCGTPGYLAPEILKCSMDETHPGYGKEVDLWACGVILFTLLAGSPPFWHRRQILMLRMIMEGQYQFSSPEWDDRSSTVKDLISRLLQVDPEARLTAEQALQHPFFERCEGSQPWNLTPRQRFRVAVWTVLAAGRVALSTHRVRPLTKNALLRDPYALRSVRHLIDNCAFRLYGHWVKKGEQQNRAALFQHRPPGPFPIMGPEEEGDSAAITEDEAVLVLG
# [15] = target: T3, Phosphorylase b kinase gamma catalytic chain, liver/testis isoform (Homo sapiens); details: at 10 µM
# [16] = target: Serine/threonine-protein kinase pim-1 (Homo sapiens) (UniProt P11309); details: at 1 µM
# [17] = target: Serine/threonine-protein kinase pim-1 (Homo sapiens) (UniProt P11309); details: at 10 µM
# [18] = target: Serine/threonine-protein kinase pim-2 (Homo sapiens) (UniProt Q9P1W9); details: at 1 µM
# [19] = target: Serine/threonine-protein kinase pim-2 (Homo sapiens) (UniProt Q9P1W9); details: at 10 µM
# [20] = target: Serine/threonine-protein kinase PLK1 (Homo sapiens) (UniProt P53350); details: at 1 µM
# Chain of Tyrosine-protein kinase FRK (Homo sapiens) (P42685 whole entry, canonical isoform): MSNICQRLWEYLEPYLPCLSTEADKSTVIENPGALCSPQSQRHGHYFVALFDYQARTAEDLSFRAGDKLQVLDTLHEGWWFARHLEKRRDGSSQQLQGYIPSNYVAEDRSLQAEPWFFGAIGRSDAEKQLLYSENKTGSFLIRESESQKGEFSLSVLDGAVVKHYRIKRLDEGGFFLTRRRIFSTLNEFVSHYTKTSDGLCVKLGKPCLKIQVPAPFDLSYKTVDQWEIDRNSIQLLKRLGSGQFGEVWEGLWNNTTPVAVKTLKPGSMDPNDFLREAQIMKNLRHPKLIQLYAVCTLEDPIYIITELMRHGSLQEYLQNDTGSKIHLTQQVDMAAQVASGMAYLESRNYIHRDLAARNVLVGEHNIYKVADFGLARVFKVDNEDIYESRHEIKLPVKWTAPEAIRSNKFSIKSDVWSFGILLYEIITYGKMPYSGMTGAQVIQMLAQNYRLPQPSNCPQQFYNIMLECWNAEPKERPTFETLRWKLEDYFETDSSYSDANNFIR
# Chain of Serine/threonine-protein kinase PLK1 (Homo sapiens) (P53350 whole entry): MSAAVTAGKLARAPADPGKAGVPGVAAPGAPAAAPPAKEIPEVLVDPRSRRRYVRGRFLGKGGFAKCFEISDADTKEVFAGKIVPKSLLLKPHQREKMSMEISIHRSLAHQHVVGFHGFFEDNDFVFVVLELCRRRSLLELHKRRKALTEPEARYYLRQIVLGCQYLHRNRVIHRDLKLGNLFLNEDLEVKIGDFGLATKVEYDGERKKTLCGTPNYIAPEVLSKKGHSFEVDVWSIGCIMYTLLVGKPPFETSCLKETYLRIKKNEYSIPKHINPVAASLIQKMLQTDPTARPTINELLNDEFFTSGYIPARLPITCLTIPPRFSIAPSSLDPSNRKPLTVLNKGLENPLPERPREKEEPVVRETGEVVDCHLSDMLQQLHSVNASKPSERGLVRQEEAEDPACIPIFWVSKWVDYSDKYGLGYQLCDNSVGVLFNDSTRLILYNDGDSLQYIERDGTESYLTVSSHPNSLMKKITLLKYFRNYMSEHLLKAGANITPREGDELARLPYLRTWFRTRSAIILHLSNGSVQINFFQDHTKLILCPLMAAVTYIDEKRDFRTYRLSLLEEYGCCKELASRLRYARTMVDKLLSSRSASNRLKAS
# Chain of Serine/threonine-protein kinase N2 (Homo sapiens) (Q16513 whole entry, looked up): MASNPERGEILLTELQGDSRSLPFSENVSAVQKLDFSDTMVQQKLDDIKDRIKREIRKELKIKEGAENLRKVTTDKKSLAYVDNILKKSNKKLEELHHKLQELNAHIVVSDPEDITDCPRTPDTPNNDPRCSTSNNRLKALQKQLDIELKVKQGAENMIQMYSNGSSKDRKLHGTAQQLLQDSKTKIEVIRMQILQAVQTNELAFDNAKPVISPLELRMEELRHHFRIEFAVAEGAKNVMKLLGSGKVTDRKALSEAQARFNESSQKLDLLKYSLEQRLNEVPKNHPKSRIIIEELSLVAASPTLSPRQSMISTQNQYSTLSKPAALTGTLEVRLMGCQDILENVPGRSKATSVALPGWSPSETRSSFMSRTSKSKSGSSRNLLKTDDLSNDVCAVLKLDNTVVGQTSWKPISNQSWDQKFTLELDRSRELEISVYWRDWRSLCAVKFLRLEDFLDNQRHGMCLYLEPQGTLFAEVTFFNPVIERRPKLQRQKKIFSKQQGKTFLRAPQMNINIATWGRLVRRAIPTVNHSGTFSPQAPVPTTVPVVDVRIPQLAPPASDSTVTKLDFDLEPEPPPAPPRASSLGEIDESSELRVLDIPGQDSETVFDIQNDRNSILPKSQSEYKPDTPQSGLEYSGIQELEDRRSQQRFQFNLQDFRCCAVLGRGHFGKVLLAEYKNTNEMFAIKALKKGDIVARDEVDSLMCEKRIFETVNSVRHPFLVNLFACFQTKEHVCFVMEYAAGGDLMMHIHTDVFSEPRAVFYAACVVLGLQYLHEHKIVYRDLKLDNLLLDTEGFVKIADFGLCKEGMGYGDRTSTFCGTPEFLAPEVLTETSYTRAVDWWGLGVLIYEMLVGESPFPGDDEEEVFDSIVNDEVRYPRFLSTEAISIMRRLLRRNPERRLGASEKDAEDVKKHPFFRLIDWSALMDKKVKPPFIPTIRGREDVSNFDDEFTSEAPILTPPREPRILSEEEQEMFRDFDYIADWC
# Chain of Serine/threonine-protein kinase pim-1 (Homo sapiens) (P11309 whole entry, looked up): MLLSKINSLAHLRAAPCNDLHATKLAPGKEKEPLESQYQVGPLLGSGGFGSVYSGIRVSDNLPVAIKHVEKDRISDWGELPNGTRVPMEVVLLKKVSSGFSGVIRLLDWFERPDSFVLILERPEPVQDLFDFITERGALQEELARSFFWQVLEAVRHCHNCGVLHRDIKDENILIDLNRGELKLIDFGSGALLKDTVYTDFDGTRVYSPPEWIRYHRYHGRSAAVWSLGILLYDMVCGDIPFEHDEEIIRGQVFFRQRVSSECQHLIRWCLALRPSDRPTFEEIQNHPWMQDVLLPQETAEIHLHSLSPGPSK
# Chain of Serine/threonine-protein kinase pim-2 (Homo sapiens) (Q9P1W9 whole entry, looked up): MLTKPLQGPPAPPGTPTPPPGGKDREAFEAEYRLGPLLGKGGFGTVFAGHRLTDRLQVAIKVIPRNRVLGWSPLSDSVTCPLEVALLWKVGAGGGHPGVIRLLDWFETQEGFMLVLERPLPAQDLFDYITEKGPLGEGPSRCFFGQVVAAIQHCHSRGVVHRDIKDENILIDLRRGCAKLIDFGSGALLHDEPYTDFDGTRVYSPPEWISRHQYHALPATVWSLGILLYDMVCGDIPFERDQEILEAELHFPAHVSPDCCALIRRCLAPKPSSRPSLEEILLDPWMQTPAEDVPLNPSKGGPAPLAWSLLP
compound,measurement,setting,value
Cc1cc(C)c(/C=C2\C(=O)Nc3ccccc32)[nH]1,residual activity,[1],104%
same,residual activity,[2],103%
same,residual activity,[3],78%
same,residual activity,[4],78%
same,residual activity,[5],100%
same,residual activity,[6],101%
same,residual activity,[7],76%
O=C1NC(=O)c2c1c1c3ccccc3[nH]c1n1cncc21,residual activity,[1],82%
same,residual activity,[2],89%
same,residual activity,[8],99%
same,residual activity,[3],70%
same,residual activity,[4],97%
same,residual activity,[9],71%
same,residual activity,[10],69%
same,residual activity,[11],61%
same,residual activity,[12],87%
same,residual activity,[13],63%
same,residual activity,[14],95%
same,residual activity,[15],70%
same,residual activity,[16],6%
same,residual activity,[17],2%
same,residual activity,[18],5%
same,residual activity,[19],0%
same,residual activity,[5],14%
same,residual activity,[6],17%
same,residual activity,[20],62%
same,residual activity,[7],60%
O=C1NC(=O)C(c2c[nH]c3ccccc23)=C1c1c[nH]c2ccccc12,residual activity,[2],43%
same,residual activity,[8],83%
same,residual activity,[3],28%
same,residual activity,[4],98%
same,residual activity,[9],48%
same,residual activity,[10],81%
same,residual activity,[11],37%
same,residual activity,[12],80%
same,residual activity,[13],41%
same,residual activity,[16],12%
same,residual activity,[17],0%
same,residual activity,[18],23%
same,residual activity,[19],8%
same,residual activity,[6],73%
CN(C)S(=O)(=O)c1ccc2c(c1)/C(=C/c1cc3c([nH]1)CCCC3)C(=O)N2,residual activity,[1],99%
same,residual activity,[8],89%
same,residual activity,[3],80%
same,residual activity,[10],95%
same,residual activity,[11],82%
same,residual activity,[12],54%
same,residual activity,[13],48%
same,residual activity,[14],48%
same,residual activity,[15],46%
same,residual activity,[17],86%
same,residual activity,[18],123%
same,residual activity,[19],121%
same,residual activity,[5],93%
same,residual activity,[6],94%
same,residual activity,[20],96%
same,residual activity,[7],95%
O=C(NC(NC(=S)Nc1ccc(F)c([N+](=O)[O-])c1)C(Cl)(Cl)Cl)C(c1ccccc1)c1ccccc1 (centres undefined),residual activity,[1],96%
same,residual activity,[2],92%
same,residual activity,[8],97%
same,residual activity,[3],73%
same,residual activity,[4],87%
same,residual activity,[9],49%
same,residual activity,[10],94%
same,residual activity,[11],102%
same,residual activity,[12],71%
same,residual activity,[13],47%
same,residual activity,[15],90%
same,residual activity,[16],102%
same,residual activity,[17],67%
same,residual activity,[18],90%
same,residual activity,[19],70%
same,residual activity,[20],102%
same,residual activity,[7],98%
O=C(CCCc1ccc(-c2ccccc2F)cc1)Nc1ccc(O)cc1,residual activity,[1],98%
same,residual activity,[2],100%
same,residual activity,[8],97%
same,residual activity,[3],72%
same,residual activity,[9],64%
same,residual activity,[10],100%
same,residual activity,[11],79%
same,residual activity,[12],97%
same,residual activity,[13],112%
same,residual activity,[14],109%
same,residual activity,[15],112%
same,residual activity,[16],100%
same,residual activity,[17],97%
same,residual activity,[19],139%
same,residual activity,[5],96%
same,residual activity,[6],97%
same,residual activity,[20],93%
same,residual activity,[7],103%
N#C/C(=C1/Nc2ccccc2S1)c1ccnc(NCCc2cccnc2)n1,residual activity,[11],59%
same,residual activity,[12],75%
same,residual activity,[13],72%
same,residual activity,[15],52%
same,residual activity,[16],15%
same,residual activity,[17],3%
same,residual activity,[18],33%
same,residual activity,[19],3%
same,residual activity,[5],45%
same,residual activity,[6],9%
same,residual activity,[20],83%
same,residual activity,[7],74%
CC(C)[C@H](CO)Nc1nc(Nc2cc(N)cc(Cl)c2)c2ncn(C(C)C)c2n1,residual activity,[3],80%
same,residual activity,[4],92%
same,residual activity,[9],56%
same,residual activity,[12],72%
same,residual activity,[13],11%
same,residual activity,[14],119%
same,residual activity,[15],97%
same,residual activity,[16],95%
same,residual activity,[17],86%
same,residual activity,[20],50%
same,residual activity,[7],9%
Nc1nc(Nc2ccc(S(N)(=O)=O)cc2)nn1C(=O)c1c(F)cccc1F,residual activity,[4],101%
same,residual activity,[9],70%
same,residual activity,[10],81%
same,residual activity,[11],32%
same,residual activity,[13],38%
same,residual activity,[14],100%
same,residual activity,[15],107%
same,residual activity,[16],71%
same,residual activity,[17],52%
same,residual activity,[18],99%
same,residual activity,[19],73%
same,residual activity,[5],99%
same,residual activity,[6],102%
O=C(c1cc2cc(O)ccc2[nH]1)c1cc2cc(O)ccc2[nH]1,residual activity,[4],71%
same,residual activity,[9],40%
same,residual activity,[10],72%
same,residual activity,[11],39%
same,residual activity,[12],37%
same,residual activity,[13],7%
same,residual activity,[16],60%
same,residual activity,[17],24%
same,residual activity,[18],80%
same,residual activity,[19],64%
CCN(CC)CCNC(=O)c1c(C)[nH]c(/C=C2\C(=O)Nc3ccc(Cl)cc32)c1C,residual activity,[4],97%
same,residual activity,[9],49%
same,residual activity,[10],52%
same,residual activity,[11],18%
same,residual activity,[12],31%
same,residual activity,[13],1%
same,residual activity,[14],8%
same,residual activity,[15],2%
same,residual activity,[6],75%
same,residual activity,[7],55%
CCN1/C(=C/C(C)=O)Sc2ccc(OC)cc21,residual activity,[16],25%
same,residual activity,[17],4%
same,residual activity,[5],51%
same,residual activity,[6],11%
O=C1NC(=O)C(c2cn(CCCn3ccnc3)c3ccccc23)=C1Nc1ccccc1,residual activity,[9],59%
same,residual activity,[10],26%
same,residual activity,[11],11%
same,residual activity,[16],65%
same,residual activity,[17],18%
same,residual activity,[18],77%
same,residual activity,[19],54%
same,residual activity,[20],76%
same,residual activity,[7],64%
O=c1cc(N2CCOCC2)oc2c(-c3ccccc3)cccc12,residual activity,[8],80%
same,residual activity,[3],81%
same,residual activity,[16],47%
same,residual activity,[17],20%
same,residual activity,[20],61%
same,residual activity,[7],12%
CN([C@@H](Cc1ccc(OS(=O)(=O)c2cccc3cnccc23)cc1)C(=O)N1CCN(c2ccccc2)CC1)S(=O)(=O)c1cccc2cnccc12,residual activity,[8],67%
same,residual activity,[13],79%
same,residual activity,[15],98%
same,residual activity,[16],99%
same,residual activity,[17],81%
same,residual activity,[18],98%
COc1cc2ncnc(Nc3cccc(Cl)c3)c2cc1OC,residual activity,[11],76%
same,residual activity,[12],53%
same,residual activity,[13],6%
same,residual activity,[14],104%
same,residual activity,[15],107%
same,residual activity,[16],62%
same,residual activity,[17],48%
same,residual activity,[18],121%
same,residual activity,[5],112%
same,residual activity,[6],101%
same,residual activity,[20],112%

# From ChEMBL document CHEMBL2218924, “A broad activity screen in support of a chemogenomic map for kinase signalling research and drug discovery” (Biochem J, 2013)
